Records with an inconclusive call do not appear. Activity calls are given as the source filed them. The calls were made as follows, unless noted: active = hit-call score of the fitted dose curve at least 0.9, where 1 is the maximum; inactive = score below 0.9.
Tests used:
[1] = ATG_TCF_b_cat_CIS: Attagene CIS-FACTORIAL HepG2 Assay for human T-Cell-Factor with beta-catenin (TCF/b-cat) (AID 2282965); conditions: HepG2 TCF/beta-catenin cis-reporter transcription, actives raise or lower the signal
Procedure, shortened: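 HepG2 cells transiently transfected with cis-promoter-driven multiplexed reporter units; reporter mRNA measured 24 h after dosing by RT-PCR, FAM labelling, HpaI digestion and capillary electrophoresis. Bidirectional fitting relative to DMSO baseline.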

[2] = ATG_TAL_CIS: Attagene CIS-FACTORIAL HepG2 Assay for human TAL Basal Promoter (AID 2282966); conditions: HepG2 Attagene cis-factorial TAL promoter reporter; actives raise or lower the signal;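 also: background control endpoint measuring basal TAL promoter reporter mRNA not a specific factor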
Procedure, shortened: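 RT-PCR plus capillary electrophoresis quantifies reporter mRNA induction in transiently transfected HepG2 cells after 24 h chemical treatment. DMSO serves as negative control and baseline for bidirectional fitting.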

[3] = ATG_TGFb_CIS: Attagene CIS-FACTORIAL HepG2 Assay for human Transforming Growth Factor (TGF) (AID 2282967); conditions: HepG2 Attagene CIS TGFb reporter, mRNA transcription; actives raise or lower the signal
Procedure, shortened: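 HepG2 cells transiently transfected with cis-promoter-driven multiplexed reporter units; 24 h compound exposure. Reporter mRNA measured by RT-PCR, 6-FAM labeling, HpaI digestion and capillary electrophoresis; bidirectional fit versus DMSO baseline.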

[4] = ATG_VDRE_CIS: Attagene CIS-FACTORIAL HepG2 Assay for human Vitamin D Receptor Element (VDRE) (AID 2282968); conditions: HepG2 VDRE cis-reporter transcription, actives raise or lower the signal
Procedure, shortened: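 Cell-based multiplexed reporter format in human liver HepG2 cells, 24 h post-dose. Fluorescence from capillary electrophoresis of reporter cDNA gives the signal, with DMSO as negative control and baseline.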

[5] = biological target: Estrogen receptor (Homo sapiens) (UniProt P03372); experiment: ATG_ERa_TRANS: Attagene TRANS-FACTORIAL HepG2 Assay for human Estrogen Receptor alpha (ERa) (AID 2282970; active = hit-call score of the fitted dose curve at least 0.9, where 1 is the maximum); conditions: HepG2 Attagene TRANS ERa GAL4 reporter, mRNA
Sequence of Estrogen receptor (Homo sapiens) (P03372 whole entry, looked up, the tested form may be a part): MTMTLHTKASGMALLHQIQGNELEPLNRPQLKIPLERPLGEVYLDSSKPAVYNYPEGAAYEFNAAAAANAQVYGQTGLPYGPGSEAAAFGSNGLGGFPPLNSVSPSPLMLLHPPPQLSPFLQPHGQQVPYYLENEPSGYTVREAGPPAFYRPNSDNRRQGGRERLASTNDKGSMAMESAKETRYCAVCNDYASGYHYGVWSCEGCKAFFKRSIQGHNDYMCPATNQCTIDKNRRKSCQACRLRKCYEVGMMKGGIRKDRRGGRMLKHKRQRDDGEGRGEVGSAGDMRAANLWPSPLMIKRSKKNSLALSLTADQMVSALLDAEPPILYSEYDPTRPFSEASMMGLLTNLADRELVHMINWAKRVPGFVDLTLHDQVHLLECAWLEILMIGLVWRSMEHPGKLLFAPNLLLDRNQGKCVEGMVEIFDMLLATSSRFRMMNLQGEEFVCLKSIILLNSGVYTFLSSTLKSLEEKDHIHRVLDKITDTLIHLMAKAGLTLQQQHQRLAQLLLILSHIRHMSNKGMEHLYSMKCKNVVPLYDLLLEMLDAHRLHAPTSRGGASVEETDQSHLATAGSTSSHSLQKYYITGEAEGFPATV
Procedure, shortened: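 Cells: HepG2, transiently transfected. Construct: GAL4-UAS reporter units regulated by exogenous NR-Gal4 chimeras. Time: 24 h. Detection: reporter mRNA by RT-PCR, capillary electrophoresis, fluorescence. Baseline: DMSO, upward fitting.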

[6] = biological target: Steroid hormone receptor ERR1 (Homo sapiens) (UniProt P11474); experiment: ATG_ERRa_TRANS: Attagene TRANS-FACTORIAL HepG2 Assay for human Estrogen-Related Receptor alpha (ERRa) (AID 2282971; active = hit-call score of the fitted dose curve at least 0.9, where 1 is the maximum); conditions: HepG2 Attagene TRANS reporter, ERRa transactivation
Sequence of Steroid hormone receptor ERR1 (Homo sapiens) (P11474 whole entry, looked up, the tested form may be a part): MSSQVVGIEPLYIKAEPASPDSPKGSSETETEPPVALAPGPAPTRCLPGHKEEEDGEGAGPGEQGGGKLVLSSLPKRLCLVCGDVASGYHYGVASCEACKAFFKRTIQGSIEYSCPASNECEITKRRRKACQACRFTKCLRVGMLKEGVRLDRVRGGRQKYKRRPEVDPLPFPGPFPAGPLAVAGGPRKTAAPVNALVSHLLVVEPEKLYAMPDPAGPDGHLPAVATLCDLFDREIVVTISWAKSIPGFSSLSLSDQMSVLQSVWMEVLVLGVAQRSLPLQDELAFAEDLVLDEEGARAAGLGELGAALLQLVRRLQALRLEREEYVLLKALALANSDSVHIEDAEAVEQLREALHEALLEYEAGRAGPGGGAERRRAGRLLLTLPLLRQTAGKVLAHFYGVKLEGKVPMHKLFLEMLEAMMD
Procedure, shortened: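 Reporter transcripts from ERRa-Gal4 chimera activity measured in transiently transfected human HepG2 cells 24 hours after dosing, using RT-PCR with 6-FAM primer extension, HpaI digestion and capillary electrophoresis; DMSO is baseline.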

[7] = biological target: X-box-binding protein 1 (Homo sapiens) (UniProt P17861); experiment: ATG_Xbp1_CIS: Attagene CIS-FACTORIAL HepG2 Assay for human X-box Binding Protein 1 (XBP1) (AID 2282972); conditions: HepG2 XBP1 cis-element reporter, Attagene multiplex; actives raise or lower the signal
Sequence of X-box-binding protein 1 (Homo sapiens) (P17861 whole entry, looked up): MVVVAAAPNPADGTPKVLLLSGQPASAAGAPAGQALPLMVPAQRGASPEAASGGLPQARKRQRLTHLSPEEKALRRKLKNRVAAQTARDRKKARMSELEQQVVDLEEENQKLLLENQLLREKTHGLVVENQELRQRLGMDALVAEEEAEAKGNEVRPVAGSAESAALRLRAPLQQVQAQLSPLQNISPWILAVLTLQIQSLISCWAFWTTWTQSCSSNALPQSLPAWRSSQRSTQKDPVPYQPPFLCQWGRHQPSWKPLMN
Procedure, shortened: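 After a 24-hour chemical exposure of HepG2 cells carrying cis-regulated reporters, reporter mRNA levels are assessed. Quantification uses RT-PCR, 6-FAM labelling and capillary electrophoresis. Gain- or loss-of-signal is fitted against DMSO.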

[8] = ATG_GAL4_TRANS: Attagene TRANS-FACTORIAL HepG2 Assay for GAL4 (Internal Marker) (AID 2282976; active = hit-call score of the fitted dose curve at least 0.9, where 1 is the maximum); conditions: HepG2 Attagene TRANS GAL4 internal marker reporter
Procedure, shortened: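 In transfected human HepG2 liver cells dosed 24 h, GAL4 reporter mRNA serves as a baseline marker. Detection by RT-PCR with fluorescent capillary electrophoresis, activity fitted upward relative to DMSO.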

[9] = ATG_M_19_TRANS: Attagene TRANS-FACTORIAL HepG2 Assay for M19 Transcription Factor (Internal Marker) (AID 2282974; active = hit-call score of the fitted dose curve at least 0.9, where 1 is the maximum); conditions: HepG2 Attagene TRANS-FACTORIAL M19 internal marker reporter
Procedure, shortened: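 Background-control readout: after 24 h chemical exposure of transfected HepG2 carrying GAL4-driven reporter units, RNA was reverse-transcribed, amplified, fluorescently labeled and sized by capillary electrophoresis; gain-of-signal fit against DMSO.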

[10] = biological target: Nuclear receptor subfamily 1 group I member 3 (Homo sapiens) (UniProt Q14994); experiment: ATG_CAR_TRANS: Attagene TRANS-FACTORIAL HepG2 Assay for human Constitutive Androstane Receptor (CAR) (AID 2282969; active = hit-call score of the fitted dose curve at least 0.9, where 1 is the maximum;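 also: activators raise reporter mRNA above DMSO so AC50 marks induction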); conditions: HepG2 Attagene TRANS-FACTORIAL CAR reporter
Sequence of Nuclear receptor subfamily 1 group I member 3 (Homo sapiens) (Q14994 whole entry, looked up, the tested form may be a part): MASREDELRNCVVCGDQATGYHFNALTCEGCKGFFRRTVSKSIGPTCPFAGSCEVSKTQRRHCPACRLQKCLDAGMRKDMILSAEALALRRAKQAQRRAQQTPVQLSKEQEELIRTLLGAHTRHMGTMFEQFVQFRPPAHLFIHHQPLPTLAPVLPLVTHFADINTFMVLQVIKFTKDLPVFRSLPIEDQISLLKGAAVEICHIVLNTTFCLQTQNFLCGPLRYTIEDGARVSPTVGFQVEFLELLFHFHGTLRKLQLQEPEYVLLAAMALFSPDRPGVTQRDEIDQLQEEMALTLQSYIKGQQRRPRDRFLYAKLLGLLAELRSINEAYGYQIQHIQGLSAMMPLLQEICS
Procedure, shortened: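 HepG2 cells transiently transfected with GAL4-UAS reporter units; TRANS format reads activity of exogenous chimeric NR-Gal4 protein. After 24 h dosing, reporter mRNA quantified by RT-PCR, 6-FAM labelling and capillary electrophoresis; gain of signal fitted against DMSO.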

Measured: AC50

Oc1ccc2c(c1)CCC2
inactive: [1] | [2] | [3] | [4] | [6] | [7] | [8]
active: [5] 22.6 µM

OCC(F)(F)C(F)(F)C(F)(F)C(F)(F)C(F)(F)C(F)(F)C(F)(F)C(F)(F)CO
active: [5] 0.178 µM
inactive: [1] | [2] | [3] | [4] | [6] | [7] | [8]

NCC(F)(F)C(F)(F)C(F)(F)C(F)(F)C(F)(F)C(F)(F)C(F)(F)C(F)(F)F
inactive: [1] | [2] | [3] | [4] | [5] | [6] | [7] | [8]

O=C(O)CCC(F)(F)C(F)(F)C(F)(F)C(F)(F)C(F)(F)C(F)(F)C(F)(F)F
inactive: [2] | [3] | [4] | [5] | [7] | [9]
active: [1] 150 µM

CCCCCCCCCCCC(=O)Cl
inactive: [2] | [3] | [4] | [5] | [7]
active: [1] 161 µM

FC(F)(F)C(F)(F)C(F)(F)CC1CO1 (centres undefined)
inactive: [1] | [2] | [3] | [4] | [5] | [6] | [7] | [8]

CN(C)C(C)(C)CO
inactive: [1] | [2] | [3] | [4] | [5] | [7] | [9] | [8]

O=C(Cl)C(F)(F)C(F)(F)C(F)(F)C(F)(F)C(F)(F)C(F)(F)C(F)(F)F
inactive: [1] | [2] | [3] | [4] | [7]
active: [5] 53.1 µM

OCCC(O)CO (centres undefined)
inactive: [1] | [2] | [3] | [4] | [5] | [7] | [9] | [8]

FC(F)(F)C(F)(F)C(F)(F)C(F)(F)C(F)(F)C(F)(F)CC[Si](Cl)(Cl)Cl
inactive: [1] | [2] | [3] | [4] | [5] | [6] | [7] | [8]

CSc1ccc(Cl)cc1
inactive: [1] | [2] | [3] | [4] | [5] | [7] | [9]

CCCCCCCCCCCCC[N+](C)(C)Cc1ccccc1
inactive: [1] | [2] | [3] | [4] | [5] | [7]

CC(C)CCCC(C)CCO (centres undefined)
inactive: [1] | [2] | [3] | [4] | [5] | [7] | [9] | [8]

CCOC(C=C(C)CCC=C(C)C)OCC
active: [4] 49.7 µM
inactive: [1] | [2] | [3] | [5] | [6] | [7] | [9] | [8]

CCN(CCO)S(=O)(=O)C(F)(F)C(F)(F)C(F)(F)C(F)(F)C(F)(F)C(F)(F)C(F)(F)C(F)(F)F
active: [7] 29.8 µM
inactive: [1] | [2] | [3] | [4] | [5]

C=CC(=O)OCC(F)(F)C(F)(F)C(F)(F)COC(=O)C=C
inactive: [2] | [3] | [5] | [7]
active: [1] 19.8 µM | [4] 20.7 µM

O=C(O)C(F)(F)C(F)(F)C(F)(F)C(=O)O
inactive: [1] | [2] | [3] | [4] | [5] | [7] | [9]

Cc1ccc(S(=O)(=O)C(I)I)cc1
active: [1] 8.97 µM | [4] 9.01 µM | [7] 7.84 µM
inactive: [2] | [3] | [5]

C=CCOC(=O)CC(C)C
inactive: [1] | [2] | [3] | [4] | [5] | [7] | [9] | [8]

CCN=c1cc2oc3cc(NCC)c(C)cc3c(-c3ccccc3C(=O)OCC)c-2cc1C
inactive: [2] | [3] | [4]
active: [1] 7.34 µM | [7] 11.1 µM

CO[Si](CCCOCC1CO1)(OC)OC (centres undefined)
inactive: [1] | [2] | [3] | [4] | [7]

O=C1C=CC(=O)N1c1ccc(Cc2ccc(N3C(=O)C=CC3=O)cc2)cc1
inactive: [1] | [4] | [9] | [8]
active: [2] 56.8 µM | [3] 41.6 µM | [7] 42.6 µM

CC(O)C#CC(C)O (centres undefined)
inactive: [2] | [3] | [5] | [7]
active: [1] 99.5 µM | [10] 99.5 µM

Cc1cccc(C)n1
inactive: [1] | [2] | [3] | [4] | [7] | [9] | [8]

CCc1cccc(C)c1N(C(=O)C(=O)O)C(C)COC (centres undefined)
inactive: [1] | [2] | [3] | [4] | [5] | [7] | [9] | [8]

CCOCN(C(=O)CS(=O)(=O)O)c1c(C)cccc1CC
inactive: [1] | [2] | [3] | [4] | [5] | [7] | [8]

COCCOCCC[Si](C)(O[Si](C)(C)C)O[Si](C)(C)C
inactive: [2] | [3] | [9]
active: [1] 33.4 µM | [4] 2.56 µM | [7] 2.99 µM

O=c1cccc[nH]1
inactive: [1] | [2] | [3] | [4] | [6] | [7] | [9]

CCC(C)CO (centres undefined)
inactive: [1] | [2] | [3] | [4] | [6] | [7] | [9]

CCOC(=O)C1CC(=O)C(=C(O)C2CC2)C(=O)C1 (centres undefined)
inactive: [1] | [2] | [3] | [4] | [7] | [8]

Source: PubChem BioAssay (EPA / NIEHS)
